Results reported in PubChem BioAssay AID1159580 (chemical genetic matrix, 2015).
The whole screen tested about 5,500 compounds, of which about 2,000 (36%) were called active. Not shown: some 18% with an inconclusive outcome. No stated cut-off is given here; in the data, active means normalized growth mostly below about 0.91 (no sharp cut-off); inconclusive means no clear call, values can overlap the other calls; inactive means mostly above about 0.92. The list shows a part of the results.

Assay: chemical genetic growth profiling, strain panel (AID 1159580);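 further: tested at 20 µM; growth read once vehicle control cultures reached saturation at 30 °C; 1 = growth at the plate median or of vehicle wells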
Conditions: S. cerevisiae deletion strains, growth OD

Measured: normalized growth

CCC(C)C(=O)O[C@H]1C[C@H](O)C=C2C=C[C@H](C)[C@H](CC[C@@H](O)C[C@@H](O)CC(=O)O)C21 (stereo not given in full)
inactive: locus YAL021C, strain ccr4, stronger effect = lower value 1.02 | locus YAL026C, strain drs2, stronger effect = lower value 1.03 | locus YAL030W, strain snc1, stronger effect = lower value 1 | locus YBL061C, strain skt5, stronger effect = lower value 1.01 | locus YBR009C, strain hhf1, stronger effect = lower value 0.966 | locus YBR023C, strain chs3, stronger effect = lower value 1.02 | locus YBR171W, strain sec66, stronger effect = lower value 1 | locus YBR231C, strain swc5, stronger effect = lower value 0.976 | locus YBR279W, strain paf1, stronger effect = lower value 1.02 | locus YCL011C, strain gbp2, stronger effect = lower value 1.02 | locus YCL016C, strain dcc1, stronger effect = lower value 1.03 | locus YCL061C, strain MRC1, stronger effect = lower value 1.01 | locus YCL069W, strain vba3, stronger effect = lower value 1.01 | locus YCR088W, strain abp1, stronger effect = lower value 1 | locus YDL005C, strain med2, stronger effect = lower value 1.03 | locus YDL040C, strain nat1, stronger effect = lower value 0.993 | locus YDR001C, strain nth1, stronger effect = lower value 1.01 | locus YDR069C, strain doa4, stronger effect = lower value 1.01 | locus YDR159W, strain sac3, stronger effect = lower value 0.937 | locus YDR195W, strain ref2 0.952 | locus YDR297W, strain sur2, stronger effect = lower value 1.01 | locus YDR334W, strain swr1, stronger effect = lower value 0.994 | locus YDR335W, strain msn5, stronger effect = lower value 1.02 | locus YDR392W, strain spt3, stronger effect = lower value 0.987 | locus YEL003W, strain gim4, stronger effect = lower value 1.02 | locus YEL037C, strain rad23, stronger effect = lower value 1.02 | locus YEL061C, strain CIN8 (second series), stronger effect = lower value 0.986 | locus YER015W, strain faa2, stronger effect = lower value 1 | locus YER016W, strain bim1, stronger effect = lower value 1.06 | locus YER111C, strain swi4, stronger effect = lower value 1.02 | locus YER155C, strain BEM2 (second series), stronger effect = lower value 1.02 | locus YFR010W, strain ubp6, stronger effect = lower value 0.995 | locus YGL167C, strain pmr1, stronger effect = lower value 1 | locus YGL173C, strain kem1, stronger effect = lower value 1.02 | locus YGL227W, strain vid30, stronger effect = lower value 1 | locus YGL240W, strain doc1, stronger effect = lower value 1.04 | locus YGL253W, strain hxk2, stronger effect = lower value 1.02 | locus YHR013C, strain ard1, stronger effect = lower value 1.02 | locus YHR027C, strain rpn1, stronger effect = lower value 1.01 | locus YHR030C, strain SLT2, stronger effect = lower value 0.977 | locus YHR079C, strain IRE1, stronger effect = lower value 0.975 | locus YHR142W, strain chs7, stronger effect = lower value 1.02 | locus YJL092W, strain hpr5, stronger effect = lower value 1.01 | locus YJL095W, strain BCK1 (second series), stronger effect = lower value 1.02 | locus YJL095W, strain BCK1, stronger effect = lower value 0.965 | locus YJL115W, strain asf1, stronger effect = lower value 1.01 | locus YJL129C, strain trk1, stronger effect = lower value 1.02 | locus YJL154C, strain vps35, stronger effect = lower value 1.01 | locus YJL164C, strain tpk1, stronger effect = lower value 1.01 | locus YJL166W, strain qcr8, stronger effect = lower value 0.992 | locus YJL187C, strain SWE1, stronger effect = lower value 1.01 | locus YJR066W, strain TOR1, stronger effect = lower value 0.907 | locus YKL160W, strain elf1, stronger effect = lower value 1.05 | locus YKR026C, strain gcn3, stronger effect = lower value 0.99 | locus YKR091W, strain srl3, stronger effect = lower value 1 | locus YLL001W, strain dnm1, stronger effect = lower value 0.961 | locus YLL026W, stronger effect = lower value 1 | locus YLL041C, strain sdh2, stronger effect = lower value 0.991 | locus YLR027C, strain aat2, stronger effect = lower value 1 | locus YLR113W, strain HOG1, stronger effect = lower value 1 | locus YLR221C, strain rsa3, stronger effect = lower value 0.998 | locus YLR258W, strain gsy2, stronger effect = lower value 1.03 | locus YLR262C, strain YPT6 (second series), stronger effect = lower value 1.12 | locus YLR320W, strain mms22, stronger effect = lower value 0.963 | locus YLR342W, strain FKS1, stronger effect = lower value 1.02 | locus YLR357W, strain rsc2, stronger effect = lower value 1 | locus YLR370C, strain arc18, stronger effect = lower value 1.02 | locus YLR384C, strain iki3, stronger effect = lower value 0.991 | locus YML120C, strain ndi1, stronger effect = lower value 1.02 | locus YMR058W, strain fet3, stronger effect = lower value 1.01 | locus YMR125W, strain sto1, stronger effect = lower value 1.04 | locus YMR129W, stronger effect = lower value 1 | locus YMR205C, strain PFK2, stronger effect = lower value 0.972 | locus YMR231W, strain pep5, stronger effect = lower value 1 | locus YNL071W, strain lat1, stronger effect = lower value 1 | locus YNL183C, strain NPR1, stronger effect = lower value 0.902 | locus YNL209W, strain ssb2, stronger effect = lower value 1.01 | locus YNL248C, strain rpa49, stronger effect = lower value 1.03 | locus YNL322C, strain KRE1 (second series), stronger effect = lower value 1.06 | locus YNR049C, strain mso1, stronger effect = lower value 1.01 | locus YOR001W, strain rrp6, stronger effect = lower value 0.992 | locus YOR070C, strain gyp1, stronger effect = lower value 1 | locus YOR080W, strain dia2, stronger effect = lower value 0.999 | locus YOR083W, strain WHI5, stronger effect = lower value 1.01 | locus YOR106W, strain vam3, stronger effect = lower value 1.04 | locus YOR231W, strain MKK1, stronger effect = lower value 0.954 | locus YOR265W, strain rbl2, stronger effect = lower value 1 | locus YOR270C, strain vph1, stronger effect = lower value 0.946 | locus YOR290C, strain snf2, stronger effect = lower value 1.05 | locus YPL051W, strain arl3, stronger effect = lower value 1.06 | locus YPL078C, strain atp4, stronger effect = lower value 1.05 | locus YPL106C, strain sse1, stronger effect = lower value 1.02 | locus YPL240C, strain hsp82, stronger effect = lower value 1.01 | locus YPL256C, strain CLN2, stronger effect = lower value 1.01
active: locus YDR137W, strain rgp1, stronger effect = lower value 1.3 [resistant]
